# Results from PubChem BioAssay AID652154 (Broad Institute, 2013).
# Among all 360,000 compounds or so, about 4,200 (1.2%) were called active. The list comes from a sample in which actives are over-represented; it also holds similar structures and randomly drawn compounds. Values without a mark were called inactive.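 Rule for the calls: active = mean replicate inhibition at least 60% with every replicate also reaching 60%; inconclusive = only one of the two criteria is met; inactive = mean below 60% and not all replicates reaching 60%.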
# Assay: inhibitors of PAX8-driven TPO luciferase reporter, primary screen, RMG-I cells, single concentration (AID 652154);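 note: luciferase light reporting Pax8 driven TPO promoter activity; plate controls were median of neutral control wells for no effect and mitoxantrone controls for full effect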
# Details: SteadyGlo, 24 h, at 12.6 µM, active compounds read high
row,Compound,inhibition
1,COC(=O)Cn1c(O)c(N=NC(=O)OC)c2ccccc21,8.64%
2,CC1CCCCC1NC(=O)/C(C#N)=C/C=C/c1ccccc1[N+](=O)[O-] (stereo unspecified),91.1% (active)
3,COc1ccc(C(=O)NC(=S)NNC(=O)c2c(-c3ccccc3)noc2C)cc1,103% (active)
4,CCCNC(=O)N[C@@H]1CC[C@@H](CCn2cc(C3CC3)nn2)O[C@@H]1CO,3.4%
5,COc1ccc(C(C#N)=C2C=CC(=NO)c3ccccc32)cc1,70.5% (active)
6,COC(=O)[C@@]1(Cc2ccc(F)cc2)[C@H]2c3cc(C(=O)N(C)C)n(CCc4c[nH]c5ccc(OC)cc45)c3C[C@H]2CN1C(=O)c1ccccc1,-3.55%
7,COc1ccc(N2CCN(C3CCCCC3NS(=O)(=O)c3ccccc3)CC2)cc1 (stereo unspecified),19.3%
8,O=C(CN1CCOCC1)N1CCCCN2[C@@H](CO)[C@H](c3ccc(/C=C/c4ccccc4)cc3)[C@@H]2C1,-11.5%
9,CC[n+]1cc(C)ccc1/C=C/c1ccc(N(C)C)cc1,86.7% (active)
10,C/C=C/c1ccc([C@@H]2[C@H](CO)N(C(C)=O)[C@H]2CN(CC)C(=O)CN(C)C)cc1,9.68%
11,CNC[C@@H]1Oc2cc(C#CC3(O)CCCC3)ccc2S(=O)(=O)N([C@@H](C)CO)C[C@H]1C,9.72%
12,CC(=O)Nc1ccc2c(c1)C(=O)N(C)[C@@H]1CC[C@@H](CC(=O)NCC3CCCCC3)O[C@@H]1CO2,-4.32%
13,O=C(C1CCC1)N1CCCCN2[C@H](CO)[C@H](c3ccc(-c4cccc(F)c4)cc3)[C@H]2C1,84.3% (active)
14,O=S(=O)(NC1CCCCC1N1CCCCC1)c1ccc(Cl)cc1 (stereo unspecified),7.52%
15,C[C@@H]1CCCCO[C@H](CN(C)CC2CCCCC2)[C@H](C)CN([C@H](C)CO)C(=O)c2cc(NS(=O)(=O)c3ccc(F)cc3)ccc2O1,53.6%
16,COc1cc(OC)c(C(=O)Nc2ccccc2-c2ccccc2)cc1OC,-10.7%
17,COC(=O)C(CC#Cc1ccc2c(c1)[C@]1(C(=O)N2)[C@H](c2ccccc2OCCO)N2[C@H](c3ccccc3)[C@H](c3ccccc3)OC(=O)[C@H]2[C@@H]1C(N)=O)C(=O)OC,92.9% (active)
18,Cc1ccc(S(=O)(=O)Nc2ccc3c(c2)C(=O)N([C@H](C)CO)C[C@@H](C)[C@H](CN(C)S(=O)(=O)c2ccc(C)cc2)OCCCC[C@@H](C)O3)cc1,71.3% (active)
19,N/C(=N\OS(=O)(=O)c1cccc([N+](=O)[O-])c1)c1ccncc1,134% (active)
20,Cc1ccc(S(=O)(=O)N(C)C[C@H]2OCCCC[C@@H](C)Oc3ccc(NS(C)(=O)=O)cc3C(=O)N([C@H](C)CO)C[C@@H]2C)cc1,-9.1%
21,O=C(NC1CCCCC1)N[C@H]1CC[C@H](CCNS(=O)(=O)c2ccc(F)cc2)O[C@H]1CO,1.61%

row,Compound,inhibition
1,CN1CCN(C(=O)C[C@H]2C[C@@H]3c4cc(NS(=O)(=O)c5ccc(F)cc5)ccc4O[C@@H]3[C@@H](CO)O2)CC1,-4.63%
2,C[C@H]1CN([C@@H](C)CO)S(=O)(=O)c2ccc(C3=CCCC3)cc2O[C@H]1CN(C)C(=O)Cc1ccncc1,1.78%
3,O=C(C1CCCC1)N1CC(=O)N2[C@H](CO)[C@H](c3ccc(Br)cc3)[C@H]2C1,-9.22%
4,C[C@H](CO)N1C[C@H](C)[C@@H](CN(C)S(=O)(=O)c2cccc(F)c2)Oc2cc(C#CCN(C)C)ccc2S1(=O)=O,14.6%
5,C[C@@H]1CN([C@H](C)CO)C(=O)Cc2cc(NS(C)(=O)=O)ccc2O[C@H]1CN(C)S(=O)(=O)c1ccccc1,-11.5%
6,O=C(C[C@H]1C=C[C@H](NC(=O)Nc2ccccc2F)[C@@H](CO)O1)NCc1ccc(Cl)cc1,-8.13%
7,COc1cccc2c1C(=O)c1c(O)c3c(c(O)c1C2=O)CC(O)(C(C)=NNC(=O)c1ccc(Cl)c(Cl)c1)CC3OC1CC(N)C(O)C(C)O1 (stereo unspecified),107% (active)
8,CCC(=O)N1[C@@H]2c3ccc(-c4ccc(F)cc4)c(=O)n3C[C@H]1[C@H](CO)[C@H]2C(=O)N(C)C,7.01%
9,COc1ccc(S(=O)(=O)N(C)C[C@@H]2OCCCC[C@@H](C)Oc3ccc(NS(=O)(=O)c4ccccc4)cc3C(=O)N([C@@H](C)CO)C[C@H]2C)cc1,19.7%
10,CN(C)C(=O)c1cccc(-c2ccc([C@H]3[C@@H](CO)N4C(=O)CN(C(=O)C5CC5)C[C@@H]34)cc2)c1,-11.3%
11,Cc1cc(C)cc(N(CC(=O)NCCSCc2ccco2)S(C)(=O)=O)c1,3.24%
12,COc1cccc(C#Cc2ccc([C@@H]3[C@H](C#N)N[C@H]3CO)cc2)c1,-230%
13,Cc1ccc(C)c(N2CCN(C(=O)CCCn3c(=O)c4cccn4c4cccnc43)CC2)c1,13.6%
14,COc1ccc(S(=O)(=O)N2CCCCN3[C@@H](CO)[C@@H](c4ccc(C#CCC(C)C)cc4)[C@@H]3C2)cc1,46.7%
15,CCOc1ccc(/C=C/C(=O)N(CC)CC(=O)NCc2cccs2)cc1OC,10.8%
16,COc1ccc(CN(C)C[C@@H]2OCCCC[C@@H](C)Oc3ccc(NC(=O)Nc4ccc(C(F)(F)F)cc4)cc3C(=O)N([C@H](C)CO)C[C@H]2C)cc1,-16.7%
17,CN1c2ccc(-c3cccc(F)c3)cc2[C@@H]2[C@@H](CCN2C(=O)Nc2ccccc2F)[C@@H]1CO,39.3%
18,COc1ccccc1CNC(=O)C[C@H]1CC[C@@H](NC(=O)CN(C)C)[C@@H](CO)O1,-11.2%
19,COc1ccc(S(=O)(=O)Nc2ccc3c(c2)C(=O)N([C@@H](C)CO)C[C@H](C)[C@@H](CN(C)S(=O)(=O)c2ccc(F)cc2)OCCCC[C@H](C)O3)cc1,68.7% (active)
20,Cc1ccc(NC(=O)Cn2nnc(C(=O)NCc3ccco3)c2N)c(C)c1,8.75%
